# Compound activity: PubChem BioAssay, National Center for Advancing Translational Sciences (NCATS)
# Hits are enriched below; roughly 1.2% of the tested compounds scored in any of these assays.
# Anesthetic bind: candidate novel general anesthetic via apoferritin binding; P02791; Potency, µM (titrated, usually from 77.5 µM), hits mostly inhibitors; AID 485281; apoferritin/1-aminoanthracene competitive binding, fluorescence; 0.074% of 350,000 active; also: nearly all actives have a fitted effect of over 20% in size
#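 In PBS, apoferritin at 10 uM is loaded with 1-AMA from a 50% saturated solution. After 10 min of compound exposure at ambient temperature, reduced 535 nm fluorescence indicates probe displacement.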
# S-ASM inh: human S-ASM enzyme inhibition | P17405 | placental ASM, HMU-PC fluorogenic substrate, 60 min | Potency, µM (top dose mostly 57.5 µM), actives largely listed as inhibitors | 0.006% of 340,000 active | AID 504937
#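 Fluorogenic HMU-PC substrate (9 uM final) is turned over by placental ASM in 60 min at 37 C after a 10 min compound preincubation. Reaction ended by alkaline stop (pH 10), with fluorescence read at 386/447 nm.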
# KCNH2 3.1 inh: KCNH2 3.1 (human) potassium channel inhibition; AID 720553; activity change, % (tested at about 1.8 µM); U2OS KCNH2 3.1, thallium flux FluxOr; hits give low values; 0.95% of 340,000 active;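 active = maximum activity change below -70%; inconclusive = maximum activity change from -70% to -50%; inactive = maximum activity change above -50%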;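 also: thallium influx rate constant from kinetic fluorescence after stimulation buffer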
#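 Normalized rate constant (relative to positive and negative DMSO controls) derived from a 2 min kinetic fluorescence read after stimulation; U2OS cells expressing the 3.1 isoform via virus at 1.77 x 10^8 /mL.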
# KCNH2 WT inh: blocks the wildtype human KCNH2 potassium channel. U2OS, BacMam KCNH2, thallium flux FluxOr; hits give low values. activity change, % at 1.84 µM. 0.37% of 340,000 active. Q12809;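 active = maximum activity change below -70%; inconclusive = maximum activity change between -70% and -50%; inactive = maximum activity change above -50%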
# Target sequence (Q12809 whole entry, looked up): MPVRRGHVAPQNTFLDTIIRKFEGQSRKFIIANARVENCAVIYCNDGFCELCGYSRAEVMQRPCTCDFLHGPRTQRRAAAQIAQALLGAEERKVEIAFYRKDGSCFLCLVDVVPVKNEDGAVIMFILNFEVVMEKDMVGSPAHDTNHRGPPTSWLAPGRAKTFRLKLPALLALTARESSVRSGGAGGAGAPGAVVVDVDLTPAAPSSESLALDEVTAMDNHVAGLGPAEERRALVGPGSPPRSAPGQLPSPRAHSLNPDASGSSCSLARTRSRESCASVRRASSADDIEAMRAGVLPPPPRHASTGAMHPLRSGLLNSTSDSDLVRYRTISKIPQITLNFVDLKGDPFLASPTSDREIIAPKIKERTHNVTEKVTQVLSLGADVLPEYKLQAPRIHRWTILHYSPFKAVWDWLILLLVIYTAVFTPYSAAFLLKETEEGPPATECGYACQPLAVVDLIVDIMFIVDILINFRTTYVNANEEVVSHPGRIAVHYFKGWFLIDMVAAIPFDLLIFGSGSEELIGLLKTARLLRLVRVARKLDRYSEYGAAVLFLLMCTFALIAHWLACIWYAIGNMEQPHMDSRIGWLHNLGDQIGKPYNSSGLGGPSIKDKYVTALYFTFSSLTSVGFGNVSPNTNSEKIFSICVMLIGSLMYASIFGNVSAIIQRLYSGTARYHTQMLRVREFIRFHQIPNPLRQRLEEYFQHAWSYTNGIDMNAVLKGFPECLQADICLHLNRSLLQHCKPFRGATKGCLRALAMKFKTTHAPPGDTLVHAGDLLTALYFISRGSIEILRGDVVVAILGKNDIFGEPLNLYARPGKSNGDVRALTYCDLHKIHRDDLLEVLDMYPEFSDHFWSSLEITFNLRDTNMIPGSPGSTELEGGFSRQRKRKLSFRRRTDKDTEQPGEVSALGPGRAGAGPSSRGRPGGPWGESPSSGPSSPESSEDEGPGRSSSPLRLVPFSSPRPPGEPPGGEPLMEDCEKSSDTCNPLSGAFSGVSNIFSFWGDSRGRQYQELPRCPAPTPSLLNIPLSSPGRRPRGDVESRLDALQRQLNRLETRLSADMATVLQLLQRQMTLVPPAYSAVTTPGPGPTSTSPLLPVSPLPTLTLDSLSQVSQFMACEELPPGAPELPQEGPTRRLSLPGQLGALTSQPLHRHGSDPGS
#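 U2OS cells were transduced with wild-type KCNH2 virus (2.03 x 10^8 / mL) for 4 h at room temperature, then cultured overnight at 37 C. Thallium flux was read with FluxOr dye. Rate constants were normalized to DMSO controls.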
# IDH1 R132H inh: blocks human mutant IDH1 R132H enzyme; IDH1-R132H enzyme, NADPH consumption, diaphorase/resazurin fluorescence; Potency, µM (titrated, usually from 76.6 µM), hits mostly inhibitors; 0.093% of 390,000 active; also: nearly all actives have a fitted effect of over 65% in size
#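 IDH1-R132H (0.5 ug/mL) preincubated 30 min with compound, then NADPH (0.016 mM) and alpha-KG (2 mM) added; 80 min at RT, pH 7.5. Remaining NADPH coupled via diaphorase/resazurin to fluorescence (540/590 nm); concentration-response curves normalized to no-enzyme control.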
# A number is an active result; i = inactive; ? = inconclusive; nt = no result shown; ! = a repeat was not active; [ ] = dose if it differs, or a comment. Unless noted, calls follow the shape of the dose curve; as a rule, active = well fitted inhibition curve with a large enough effect; inconclusive = small, poorly fitted or top-dose-only effect; inactive = no such curve, though single readings can be large or run the other way.
SMILES,Anesthetic bind,S-ASM inh,KCNH2 3.1 inh,KCNH2 WT inh,IDH1 R132H inh
Cc1ccc(CNC(=O)C2CCCN(S(=O)(=O)c3cccc4nsnc34)C2)cc1 (centres undefined),i,nt,nt,nt,i
CCCNC(=O)CSc1nnc(C)s1,i,i,i,i,i
CC1CCN(CCCCOc2ccc(C(=O)c3ccccc3)cc2)CC1,i,i,i,i,i
Cc1ccc(-c2ccc(=O)n(CC(=O)NCc3ccc(F)cc3)n2)cc1,8.9µM,i,i,i,i
S=C(NCCCN1CCOCC1)N1CCN(c2nc(-c3ccc(Cl)cc3)cs2)CC1,i,i,-71,i,i
O=C(CNc1ccc(C(F)(F)F)cc1[N+](=O)[O-])OCC(=O)c1ccccc1,28µM,i,i,i,i
Cc1ccc(C)c(NC(=S)NNC(=O)c2csc3c2CCCC3)c1,?,i,i,i,i
CCCCNS(=O)(=O)c1ccc2nc(-c3cccnc3)cc(C(=O)NCCCOC(C)C)c2c1,i,nt,nt,nt,i
Cn1c(SCC(=O)Nc2nncs2)nnc1C1CC1,i,i,i,i,i
O=C(CCN1CCN(C/C=C/c2ccccc2)CC1)Nc1ccccc1,i,i,-80.3,i,i
O=C(Oc1ccccc1)N1CCOCC1,i,i,i,i,i
CCn1c(=O)n(CC)c2cc(N3CCCCC3)c(NC(=O)Nc3cc(C)cc(C)c3)cc21,i,nt,nt,nt,i
CCCCc1nn2c(=O)cc(COC(=O)CNC(=O)c3ccccc3C)nc2s1,i,nt,nt,nt,i
Cc1ncc(CN2CCC(CO)(Cc3ccccc3)CC2)s1,i,i,i,i,i
CCOc1cccc2sc(N(CCCN(C)C)C(=O)c3ccc(S(=O)(=O)N(C)Cc4ccccc4)cc3)nc12,i,i,nt,-74.1,i
Cc1cc(C)c(S(=O)(=O)/N=C2/C=C(SCC(=O)O)C(=O)c3ccccc32)cc1C,i,?,-117.2,i,i
Cc1cc2c(cc1S(=O)(=O)NCc1ccc(F)cc1)OCCN2C,i,nt,nt,nt,i
CCCCn1c(/C=N/Nc2nc3ccccc3[nH]2)nc2ccccc21,i,i,i,-73,i
COc1ccc(CCNC(=O)CCc2c(C)nc3c(c(C)nn3-c3ccc(C)cc3)c2C)c(OC)c1,i,nt,nt,nt,i
CCCCN(C(=O)C1CCC(CNS(=O)(=O)c2cccc3nsnc23)CC1)c1ccccc1 (centres undefined),?,nt,nt,nt,i
OCCN1CCN(C2Cc3cc(Cl)ccc3Sc3ccc(Cl)cc32)CC1 (centres undefined) (tested in a mixture with another compound),i,?,i,i,i
O=C(Oc1ccc(OC(=O)N2CCOCC2)cc1)c1ccccc1,i,i,i,-152,i
COc1ccc(C(=O)C2CCCN(Cc3cccn3-c3nccs3)C2)cc1F (centres undefined),i,i,-116.7,-103.1,i
C=C(C)C1CC=C(C)/C(=N/NC(=O)c2ccc(NC(=O)CC)cc2)C1 (centres undefined),i,i,i,i,i
O=c1[nH]c(/C=C/c2ccc3c(c2)OCO3)c([N+](=O)[O-])c(=O)[nH]1,i,nt,nt,nt,nt
SMILES,Anesthetic bind,S-ASM inh,KCNH2 3.1 inh,KCNH2 WT inh,IDH1 R132H inh
CCCOc1ccc(C2c3c(-c4ccccc4O)n[nH]c3C(=O)N2CCCOCC)cc1OCC (centres undefined),i,nt,nt,nt,i
Cc1cc(C)cc(NC(=O)C(OC(=O)c2ccc(NC(=O)CC#N)cc2)c2ccccc2)c1 (centres undefined),nt,i,i,i,i
Cc1ccc(-n2ncc3c(N4CCCCC4)ncnc32)cc1,i,nt,nt,nt,i
CC1CCN(CCCOc2ccc(OCc3ccccc3)cc2)CC1,?,i,-80,i,i
Fc1cccc(Cl)c1CSc1nnc(COc2cccc3cccnc23)o1,17.8µM,i,i,i,i
COc1ccc(C(=O)NC2CC3CCCC(C2)N3Cc2ccccc2)cc1 (centres undefined),i,i,i,i,i
CN(C)Cc1c(C(=O)N/N=C/c2ccc(-c3ccccc3)cc2)nnn1-c1nonc1N,i,i,-93,i,i
CC(NC(=O)c1cccnc1)C(c1ccccc1)N1CCN(C)CC1 (centres undefined),i,i,-77,i,i
COC(=O)c1ccc(OS(=O)(=O)N(C)C)cc1,i,i,i,-226.5,i
Oc1ccc(N=Nc2ccc3c(c2)OCCO3)c(O)c1,i,i,i,-73.0,i
CC1CCN(S(=O)(=O)c2cc(C(=O)N3CCN(c4cccc(Cl)c4)CC3)n(C)c2)CC1,i,nt,nt,nt,i
CCOc1ccccc1CNCc1cccn1-c1nnc(N2CCN(c3ccccc3)CC2)s1,i,nt,nt,nt,i
Cc1cc(C)n(-c2cc(N3CCN(S(=O)(=O)c4ccc(Br)cc4)CC3)ccc2[N+](=O)[O-])n1,i,i,-81.4,i,i
COc1ccc(CNCCc2ccc(Cl)cc2)cc1OCc1ccccc1,i,i,-71,i,i
O=C(COC(=O)C1CC2CCCC(C1)C2=O)Nc1nc(-c2ccc(F)c(F)c2)cs1 (centres undefined),nt,i,-94,i,i
O=C(NCCCn1ccnc1)c1cc(-c2ccc(Cl)cc2)nc2ccccc12,i,i,-81.8,-79.2,i
O=c1[nH]c(=O)n(Cc2ccco2)c2c1C(C(F)(F)F)(C(F)(F)F)N=C(CCc1ccccc1)N2,i,i,-108,i,i
CCCCCCCCCCCCC/C=C/[C@@H](O)[C@H](CO)NC(=O)CCCCC,i,nt,nt,nt,nt
CCOC(=O)N1CCN(C(=O)NC2CCCCC2)CC1,i,i,-71,i,i
COc1ccc(NC(=O)c2ncoc2-c2ccco2)cc1Cl,i,nt,nt,nt,i
O=C(c1ccc2nccnc2c1)N1CCN(Cc2ccc3c(c2)OCO3)CC1,i,i,-87,i,i
COc1ccc(N(C(=O)c2ccc(OC)c(OC)c2)S(=O)(=O)c2ccc(Cl)cc2)cc1,i,nt,nt,nt,i
COc1ccc(Nc2cc(C(=O)NCCCN3CCOCC3)c3ccccc3n2)cc1,i,i,i,i,i
C=CCN(CC=C)S(=O)(=O)c1ccc(NC(=S)NC(=O)c2ccco2)cc1,18µM,i,i,i,i
Cc1ccc(/C=C/c2onc(C)c2S(=O)(=O)N2CCC(C(=O)N3CC(C)Oc4ccccc43)CC2)cc1 (centres undefined),i,nt,nt,nt,i
CC(=O)O[C@]1(C)CC[C@]23CC1C(C)(C)C2CC[C@@H]3C (some centres undefined),i,nt,nt,nt,nt
Cc1ccc(N2C(=O)CSC23C(=O)N(CC(=O)NC2CCCCC2)c2ccccc23)cc1C (centres undefined),i,nt,nt,nt,i
COc1cccc(OC)c1OCCCc1c(C)n[nH]c1C,i,i,i,i,i
CC(NC(=O)c1cccnc1)C(c1cccs1)N1CCOCC1 (centres undefined),i,i,i,i,i
